Bioassay records as filed in PubChem.
In the library only some 19% were active in any assay of this set; here they are far more common.
IL1B secr inh – inhibitors of inflammasome signaling (IL-1 beta secretion) | THP-1 LPS/ATP IL-1B secretion, AlphaLISA, 16 h; stronger effect = lower value | 4.7% of 360,000 active | AID 743279 | activity change, % at 57.5 µM; in the data active = activity change below about -50%; inconclusive = mostly about -30% to -49%; also: % is scaled to controls: 0 for no effect and ±100 for the full control effect
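Secreted IL-1B measured by AlphaLISA bead assay after 16 h compound exposure of THP-1 cells; compounds (final up to 57.5 uM) added 1 h before LPS (250 ng/mL) and ATP (1.25 mM) stimulation; lower signal means less secretion.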
DT40 TDP1 no CPT – qHTS for Inhibitors of human tyrosyl-DNA phosphodiesterase 1 (TDP1): qHTS in cells in absence of CPT | 15% of 420,000 active | DT40 Tdp1-/- hTDP1 cells, no CPT, ATP luminescence, 48 h | AID 686978, 2013 | Potency, µM (top dose mostly 46.2 µM), for inactives: top-dose activity change, negative = growth inhibition, most hits filed as inhibitors; also: potency is read from the fitted curve at half-maximal effect; % is scaled to controls: 0 for no effect and ±100 for the full control effect; nearly all actives have a fitted effect of over 55% in size
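Chicken DT40 Tdp1-/- cells complemented with human TDP1, screened without camptothecin (DMSO vehicle only), 400 cells/well. Compounds pin-transferred, cells incubated at 37 °C for at least 48 hr. Growth read as ATP-dependent luminescence (CellTiter-Glo, 30 min at RT).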
ASM inhibitor – inhibitors of human secretory acid sphingomyelinase; P17405; Potency, µM (titrated, usually from 57.5 µM), inactives show at the top dose activity change, negative = inhibition, hits mostly inhibitors; placental ASM, HMU-PC fluorogenic substrate, 60 min; 0.006% of 340,000 active; AID 504937; also: potency is read from the fitted curve at half-maximal effect
Target sequence (P17405 47-631 limits assumed): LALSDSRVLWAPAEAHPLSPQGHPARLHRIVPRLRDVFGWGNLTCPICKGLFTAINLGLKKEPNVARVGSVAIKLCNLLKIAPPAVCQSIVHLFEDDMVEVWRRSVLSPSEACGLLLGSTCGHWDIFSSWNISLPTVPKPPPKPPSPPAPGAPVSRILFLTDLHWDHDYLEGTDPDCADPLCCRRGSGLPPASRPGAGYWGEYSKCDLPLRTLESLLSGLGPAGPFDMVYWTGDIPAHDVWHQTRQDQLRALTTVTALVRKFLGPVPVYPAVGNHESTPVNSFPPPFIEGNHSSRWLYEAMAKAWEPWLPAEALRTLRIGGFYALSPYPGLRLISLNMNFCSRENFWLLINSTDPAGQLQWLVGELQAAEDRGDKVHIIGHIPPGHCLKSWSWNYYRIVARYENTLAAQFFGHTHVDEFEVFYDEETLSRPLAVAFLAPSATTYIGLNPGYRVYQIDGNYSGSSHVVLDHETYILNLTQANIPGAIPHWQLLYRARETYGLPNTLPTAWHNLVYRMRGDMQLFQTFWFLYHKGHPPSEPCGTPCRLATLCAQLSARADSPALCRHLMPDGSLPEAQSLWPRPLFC
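Fluorogenic HMU-PC substrate (9 uM final) is turned over by placental ASM in 60 min at 37 C after a 10 min compound preincubation. Reaction ended by alkaline stop (pH 10), with fluorescence read at 386/447 nm.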
DT40 TDP1 CPT – DT40-hTDP1 cell growth loss with CPT. chicken DT40 Tdp1-/-;hTDP1 cells + 20 nM CPT, ATP luminescence, 48 h. Potency, µM (top dose mostly 46.2 µM), without a hit: at the highest dose activity change, negative = growth inhibition, hits mostly inhibitors. 12% of 420,000 active. AID 686979; also: potency is read from the fitted curve at half-maximal effect; % is scaled to controls: 0 for no effect and ±100 for the full control effect; nearly all actives have a fitted effect of over 55% in size
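Chicken DT40 Tdp1-/- cells stably complemented with human TDP1 were seeded at 400 cells/well in medium containing 20 nM camptothecin, exposed to pin-transferred compounds, and grown at 37 °C for at least 48 hr. Viability was read as ATP luminescence.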
HepG2 tox – counter-screen for TGF-b inhibitors: cytotoxicity in HepG2 cells; Potency, µM (series often up to 46.1 µM), inactives show at the highest dose activity change, negative = cytotoxicity, most hits filed as cytotoxic; AID 588856; HepG2 CAGA-GFP viability, ATP luminescence, 18 h; 0.76% of 410,000 active; also: potency is read from the fitted curve at half-maximal effect
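CellTiter-Glo luminescence gave cytotoxicity after 18 hours at 37 degrees C. The cells were HepG2 CAGA-GFP in 1% FBS DMEM, stimulated with 500 pg/mL TGF-beta after compound addition. %Activity was normalised to no-cell wells (complete cell-killing) and DMSO (no toxicity), and curves were fitted and classified.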
TGFb inhibitor – inhibitors of TGF-b signaling. HepG2 CAGA-GFP TGF-b/SMAD3 reporter, GFP fluorescence, 18 h; TGF-beta stimulated, 500 pg/mL final. Potency, µM (highest dose often 46.1 µM), for inactives: top-dose activity, negative = inhibition, most hits filed as inhibitors. 1.2% of 410,000 active. AID 588855; also: potency is read from the fitted curve at half-maximal effect; % is scaled to controls: 0 for no effect and ±100 for the full control effect; nearly all actives have a fitted effect of over 65% in size
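HEPG2 CAGA-GFP, 1000 cells/well; 2 h settle, 37 C; cpd via pin tool; TGF-b 500 pg/mL final; 18 h, 37 C; GFP imaging ex488/em500-530; %Activity normalised to -TGF-b and +DMSO controls; CRC fit, curve class.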
An asterisk follows results filed as active. Unless noted, calls follow the shape of the dose curve; as a rule, active = well fitted curve in the direction sought with a large enough effect; inconclusive = small, poorly fitted or top-dose-only effect, or another doubt; inactive = no such curve, though single readings can be large; an effect the other way counts as inactive or inconclusive.

What do the screens show for `CSc1cccc(NC(=O)c2[nH]c(C)c(C(C)=O)c2C)c1`?
IL1B secr inh: inconclusive; DT40 TDP1 no CPT: inconclusive; ASM inhibitor: -8%; DT40 TDP1 CPT: inconclusive; HepG2 tox: -14%; TGFb inhibitor: -3%

Results for Cc1cccc(C)c1NC(=O)CN1CCc2ccccc2C1 ?
IL1B secr inh: 8; DT40 TDP1 no CPT: 16µM*; ASM inhibitor: 5%; DT40 TDP1 CPT: 10µM*; HepG2 tox: -19%; TGFb inhibitor: -4%

Results for COc1cc(NC(=O)Cn2ncc3c([nH]c4ccc(C)cc43)c2=O)cc(OC)c1OC ?
DT40 TDP1 no CPT: 2%; DT40 TDP1 CPT: -4%; HepG2 tox: -9%; TGFb inhibitor: 10%

What do the screens show for `COc1ccc(OC)c(N(CC(=O)NCCSCc2ccco2)S(=O)(=O)c2ccc(OC)c(OC)c2)c1`?
IL1B secr inh: 18; DT40 TDP1 no CPT: 16µM*; ASM inhibitor: 3%; DT40 TDP1 CPT: 13µM*; HepG2 tox: -1%; TGFb inhibitor: 22%

What do the screens show for `CC1=CC(C)(C)Nc2ccc(Cc3ccc4c(c3)C(C)=CC(C)(C)N4)cc21`?
IL1B secr inh: -6; DT40 TDP1 no CPT: 21µM*; ASM inhibitor: 411%; DT40 TDP1 CPT: 21µM*; HepG2 tox: -19%; TGFb inhibitor: inconclusive

What do the screens show for `Cc1c(C(=O)NC(C)c2ccccc2)sc2nc3n(c(=O)c12)CCCC3` (stereo unspecified)?
DT40 TDP1 no CPT: -5%; DT40 TDP1 CPT: -18%; HepG2 tox: -17%; TGFb inhibitor: -7%

Results for CN(C)c1ccc(-c2nnc(SCC(=O)NCc3ccco3)n2C)cc1 ?
DT40 TDP1 no CPT: -18%; DT40 TDP1 CPT: -8%; HepG2 tox: -14%; TGFb inhibitor: -4%

How did COc1ccccc1Nc1nc(C)c(C(=O)Nc2ccccc2)s1 do in these assays?
IL1B secr inh: -53*; DT40 TDP1 no CPT: inconclusive; ASM inhibitor: -4%; DT40 TDP1 CPT: 15µM*; HepG2 tox: -19%; TGFb inhibitor: 6%

Results for N#Cc1c(-c2ccc(Br)cc2)cc(-c2cccnc2)nc1N ?
IL1B secr inh: -9; DT40 TDP1 no CPT: -8%; DT40 TDP1 CPT: -12%; HepG2 tox: -19%; TGFb inhibitor: 6%

What do the screens show for `Cc1nccn1CC(O)COc1ccccc1` (stereo unspecified)?
IL1B secr inh: 2; DT40 TDP1 no CPT: 0%; ASM inhibitor: 5%; DT40 TDP1 CPT: 2%; HepG2 tox: -1%; TGFb inhibitor: 0%

Results for S=C(NCCCN(Cc1ccc(Cl)cc1)c1ccc(Br)cn1)NCc1ccc2nc[nH]c2c1 ?
DT40 TDP1 no CPT: inconclusive; DT40 TDP1 CPT: inconclusive; HepG2 tox: -5%; TGFb inhibitor: inconclusive

Results for COc1cc(C(=O)NC(=S)Nc2nccs2)cc(OC)c1OC ?
IL1B secr inh: -29; DT40 TDP1 no CPT: 21µM*; ASM inhibitor: -1%; DT40 TDP1 CPT: inconclusive; HepG2 tox: -17%; TGFb inhibitor: -8%

What do the screens show for `CC(C)(C)NC(=O)NC(=O)CN1C(=O)NC(c2ccccc2)(c2ccccc2)C1=O`?
IL1B secr inh: inconclusive; DT40 TDP1 no CPT: 26µM*; ASM inhibitor: -1%; DT40 TDP1 CPT: inconclusive; HepG2 tox: -29%; TGFb inhibitor: 28%
